We go through 67 compounds from the GenesisPotency data set.

Molecules are shown by their SMILES. In all, about 290,000 compounds went through this assay and about 3,000 (1%) were called active. No stated cut-off is given here; in the data, active means inhibition mostly above about 36% (no sharp cut-off); inactive means mostly below about 34%. Many of the other results were omitted from the sample, so actives are more common in it than they were.

The target of this experiment is T1, Nucleotide-binding oligomerization domain-containing protein 1, Homo sapiens (UniProt Q9Y239).
T1 sequence (whole entry): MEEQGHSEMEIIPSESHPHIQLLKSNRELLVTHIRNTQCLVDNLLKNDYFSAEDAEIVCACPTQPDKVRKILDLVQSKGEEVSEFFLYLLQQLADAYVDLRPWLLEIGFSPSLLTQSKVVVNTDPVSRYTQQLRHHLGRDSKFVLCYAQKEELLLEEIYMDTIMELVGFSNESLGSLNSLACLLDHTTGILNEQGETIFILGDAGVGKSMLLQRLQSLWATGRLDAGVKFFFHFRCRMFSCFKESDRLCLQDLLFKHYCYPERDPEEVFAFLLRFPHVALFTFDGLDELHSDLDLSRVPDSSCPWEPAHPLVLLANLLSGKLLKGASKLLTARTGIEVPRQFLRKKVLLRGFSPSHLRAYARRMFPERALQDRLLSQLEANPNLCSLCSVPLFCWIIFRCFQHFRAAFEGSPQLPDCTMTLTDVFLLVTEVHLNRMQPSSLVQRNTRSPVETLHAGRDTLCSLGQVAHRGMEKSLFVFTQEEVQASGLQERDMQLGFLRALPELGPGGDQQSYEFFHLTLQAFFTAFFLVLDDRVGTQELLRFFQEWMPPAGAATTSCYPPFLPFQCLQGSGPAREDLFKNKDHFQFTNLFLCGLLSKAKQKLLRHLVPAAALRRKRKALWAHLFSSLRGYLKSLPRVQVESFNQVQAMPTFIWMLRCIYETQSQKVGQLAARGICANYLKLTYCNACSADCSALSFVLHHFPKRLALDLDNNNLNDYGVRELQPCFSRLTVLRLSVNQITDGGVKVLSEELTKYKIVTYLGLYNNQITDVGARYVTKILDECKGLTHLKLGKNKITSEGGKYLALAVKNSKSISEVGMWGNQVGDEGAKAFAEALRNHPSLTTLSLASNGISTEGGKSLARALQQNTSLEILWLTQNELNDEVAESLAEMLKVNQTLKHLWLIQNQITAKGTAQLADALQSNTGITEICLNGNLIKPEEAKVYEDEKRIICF
In words: NOD1 signaling inhibitors, primary screen, cell-based, luminescence, uHTS (AID 1578).
For the compound `Br.CCCCCCCCn1ccc(=N)cc1`, the result was active.

For the compound `O=C(Nc1nc(-c2cc(F)ccc2F)cs1)c1ccccn1`, the compound was classed as active.

As for `COc1ccc(-c2nnc(NC(=O)c3ccc(F)cc3)o2)cc1`, the outcome was active.

With `CNc1nc(-c2ccc3c(c2)CCN3S(=O)(=O)c2ccccc2)c(C)s1`, the result was active.

Turning to `COc1ccccc1NS(=O)(=O)c1cccc(NC(=O)c2sc3ccccc3c2Cl)c1`, the compound was classed as active.

For `CC1CC(C)CN(C(=O)/C=C/c2ccc([N+](=O)[O-])s2)C1` (configuration not stated), the result was active.

`Br.O=[N+]([O-])c1ccc(N/N=C/c2sc(N3CCOCC3)nc2-c2ccccc2)c(S(=O)(=O)Nc2ccc(Cl)cc2)c1`: the call was active.

For the compound `Cc1c(C)n(Cc2ccccc2)c2ncnc(Cl)c12`, the call was active.

In the case of `N#C/C(=C\C=C\c1ccccc1[N+](=O)[O-])C(=O)NC1CCCCC1`, the outcome was active.

For the compound `CCS(=O)(=O)c1ncc(Cl)c(C(=O)Nc2ccc(S(=O)(=O)N(C)c3ccccc3)cc2)n1`, the compound was called active.

Regarding `CCCC1/C(=N/O)CC(c2ccccc2)NC1c1ccccc1` (configuration not stated), the result was active.

In the case of `O=C(N/N=C/c1ccccn1)c1cc(-c2ccc(Cl)cc2)nc2ccccc12`, the call was active.

Take `O=C(NCCCSc1ccccc1)c1cc(Br)ccc1O`: the call was active.

On to `O=c1c2ccccc2nc(/C=C/c2ccc([N+](=O)[O-])o2)n1CCCO`, for which the outcome was active.

In the case of `CC(C)n1c(CN(C)Cc2ccccc2)nc2c1c(=O)n(C)c(=O)n2C`, the outcome was active.

As to `Cc1cc(C(=O)N/N=C/c2cc(Br)cc(Br)c2OC(=O)c2cccc(F)c2)n[nH]1`, the compound was called active.

With `Cc1cc(C(=O)N/N=C/c2cc(Br)ccc2OC(=O)c2ccccc2)n[nH]1`, the result was active.

For `Cc1ccc(OCC(=O)c2cc(C)n(Cc3ccco3)c2C)c([N+](=O)[O-])n1`, the call was active.

Turning to `Br.CCCCCCCCn1c2c(c(=N)c3c1CCC3)CCCC2`, the compound was classed as active.

In the case of `Cn1c(=O)c(C#N)c(-c2ccc(F)cc2)c2cc(C(=O)c3cc(Cl)cc(Cl)c3O)cnc21`, the result was active.

`COc1cc(/C=C2\SC(=N)N(c3ccc(F)cc3)C2=O)ccc1O`: the compound was called active.

For the compound `Cn1cnnc1Sc1ccc(/C=C/C(=O)c2ccc(O)cc2)cc1[N+](=O)[O-]`, the compound was classed as active.

Consider `O=C(Nc1ccc(Oc2ccccc2)cc1)C1CCN(c2c3c(nc4ncnn24)CCC3)CC1`, for which the result was active.

`C/C(=N\NC(=O)C(c1ccccc1)c1ccccc1)c1ccccn1`: the compound was called active.

As to `O=C(Nc1nc2ccc([N+](=O)[O-])cc2s1)c1ccc(S(=O)(=O)N2CCCc3ccccc32)cc1`, the outcome was active.

With `C=CCNC(=S)N/N=C(\C)c1ccccn1`, the compound was called active.

For the compound `COc1cc(C(=O)N/N=C(\c2ccccc2)c2ccccn2)cc(OC)c1OC`, the result was active.

On to `COc1ccc(CNC(=O)c2cc3c(C)nc4ccccc4c3o2)c(OC)c1`, for which the call was active.

As to `O=[N+]([O-])c1ccccc1S(=O)(=O)Nc1cccc2cccnc12`, the compound was called active.

Take `CC1=CC(C)(C)Nc2ccc(OC(=O)CN3C(=O)C4CCCCC4C3=O)cc21` (configuration not stated): the compound was called active.

With `CC1CCCCN1c1ncnc(N)c1[N+](=O)[O-]` (configuration not stated), the result was active.

Turning to `COc1cc(NS(=O)(=O)c2ccc3ccccc3c2)c2ncccc2c1`, the compound was classed as active.

In the case of `Cc1cccc(Sc2c(C=O)c3ccccc3n2C)c1`, the outcome was active.

Take `O=C(Oc1c(-c2ccccc2)c(=O)n2c3c(cccc13)CC2)c1ccc(Cl)cc1`: the call was active.

For `Br.CCCCCCCCn1c2c(c(=N)c3ccccc31)CCC2`, the compound was called active.

On to `COc1ccc(NS(=O)(=O)c2cccc(NC(=O)c3ccc(S(=O)(=O)N4CCCCCC4)cc3)c2)cc1`, for which the call was active.

For `COc1ccc(-c2cc(=O)oc3c(C)c(OC(=O)c4cccs4)ccc23)cc1`, the outcome was active.

As to `O=c1c2cc(Br)ccc2nc(-c2cccc(C(F)(F)F)c2)n1O`, the compound was called active.

For the compound `COc1ccc(CCNC(=S)N2CCC(Cc3ccccc3)CC2)cc1OC`, the outcome was active.

On to `O=C(CCl)N(c1ccccc1)c1c[nH]c2ccccc12`, for which the compound was classed as active.

With `O=C(N/N=C/c1ccc([N+](=O)[O-])o1)c1ccccc1-n1cccc1`, the result was active.

As to `O=[N+]([O-])c1ccc(/C=N/N=C/c2ccc([N+](=O)[O-])o2)o1`, the outcome was active.

With `Cc1scc(C(=O)N/N=C/c2ccc([N+](=O)[O-])o2)c1C`, the result was active.

On to `O=C(N/N=C/c1ccc([N+](=O)[O-])o1)c1ccc2c(c1)OCO2`, for which the call was active.

In the case of `O=C(N/N=C/c1ccc([N+](=O)[O-])o1)c1ccccc1NS(=O)(=O)c1cccs1`, the call was active.

`Cc1nn(-c2cccc(Cl)c2)c2nc(C(F)(F)F)[nH]c(=O)c12`: the compound was classed as active.

Regarding `Cc1nn(-c2cc(C(F)(F)F)ccc2Cl)c2nc(C(Cl)(Cl)Cl)[nH]c(=O)c12`, the outcome was active.

In the case of `COc1cccc(N2CCN(c3ncnc4c3cnn4-c3ccc(C)cc3C)CC2)c1`, the call was active.

As to `COc1ccc(-c2n(CC(=O)OC3CC(C)CCC3C(C)C)c3ccccc3[n+]2C)cc1.[Cl-]` (configuration not stated), the call was active.

Take `Cc1csc(SCC(=O)Nc2cccc3nsnc23)n1`: the outcome was active.

As for `Cc1noc(C)c1CSc1nc2ccccc2nc1NS(=O)(=O)c1ccc(Cl)cc1`, the outcome was active.

With `Cc1[nH]nc2ncc(C(=O)c3ccccc3O)cc12`, the outcome was active.

Consider `Clc1ccc(CSc2nnc(-c3ccncc3)o2)cc1`, for which the compound was called active.

With `Fc1ccc(CSc2nnc(-c3ccncc3)o2)cc1`, the compound was called active.

On to `O=c1cc(-c2ccccc2Cl)oc2c([N+](=O)[O-])c(O)cc(O)c12`, for which the result was active.

Regarding `CCOc1ccccc1NC(=O)CSc1nc2nc(-c3cccs3)cc(C(F)(F)F)c2c(=O)[nH]1`, the compound was called active.

Consider `O=C(CSc1nc2nc(-c3cccs3)cc(C(F)(F)F)c2c(=O)[nH]1)Nc1ccc(F)c(F)c1`, for which the result was active.

As to `Cc1ccc(C)c(NC(=O)CSc2nc3nc(-c4cccs4)cc(C(F)(F)F)c3c(=O)[nH]2)c1`, the result was active.

As for `O=C(CSc1nc2nc(-c3cccs3)cc(C(F)(F)F)c2c(=O)[nH]1)Nc1c(F)c(F)c(F)c(F)c1F`, the compound was classed as active.

On to `COc1ccc(-c2c(C(F)(F)F)[nH]n3c(=O)cc(-c4ccccc4)nc23)cc1`, for which the compound was classed as active.

Consider `O=c1cc(-c2ccccc2)nc2c(-c3ccccc3)c(C(F)(F)F)[nH]n12`, for which the compound was classed as active.

For `CC(=O)/C=C/n1c(=S)oc2ccccc21`, the compound was called active.

Regarding `CC(C)CC(=O)/C=C/n1c(=S)oc2ccccc21`, the compound was classed as active.

In the case of `CCOC(=O)N1CCN(C(=O)C2CCCN(Cc3nc(-c4ccc(Cl)cc4)oc3C)C2)CC1` (configuration not stated), the outcome was active.

On to `CC(=O)c1c(C)[nH]c(C(=O)OCC(=O)Nc2sc3c(c2C#N)CCCC3)c1C`, for which the compound was called active.

`Br.CC(=O)Nc1nc(C)c(-c2csc(Nc3ccc(O)cc3)n2)s1`: the outcome was active.

`COc1ccccc1Nc1nc(-c2sc(NC(=O)c3ccco3)nc2C)cs1`: the compound was classed as active.
